# Assay outcomes (PubChem)
# VP16 counter = VP16 counterscreen qHTS for inhibitors of ROR gamma transcriptional activity. Potency, µM (titrated, usually from 53.6 µM), usual class: inhibitors. 3.5% of 310,000 active. Drosophila S2 Gal4-VP16 UAS-luciferase, luminescence, 20 h;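 further: Gal4-VP16 expression switched on by copper sulfate through the metallothionein promoter; nearly all actives have a fitted effect of over 50% in size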
# HEK293 tox = qHTS of GLP-1 Receptor Inverse Agonists: Cytotox Screen; Potency, µM (highest dose often 38.3 µM), actives largely listed as inhibitors; 0.13% of 410,000 active; HEK293 cAMP-luciferase reporter cells, luminescence, 24 h;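 further: loss of luciferase light is scored as toxicity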
#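 MLSMR compounds, 24 hr on cells at 37 deg C/5% CO2; luminescence after luciferase reagent (12 min RT). Inhibition counted as the undesired cytotoxic outcome.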
# GLP1R ag = qHTS of GLP-1 Receptor Agonists; HEK293 GLP-1R CRE-luciferase, luminescence, 4-6 h; cells express a hypersensitive GLP-1R form; Potency, µM (series often up to 45.6 µM), most hits filed as activators; 0.007% of 380,000 active
# GLP1R inv ag = qHTS of GLP-1 Receptor Inverse Agonists (Inhibition Mode). Potency, µM (series often up to 38.3 µM), actives largely listed as inhibitors. Glucagon-like peptide 1 receptor (Homo sapiens), P43220. HEK293 GLP-1R CRE-luciferase, luminescence, 24 h; GLP-1R form is constitutively active. 1.6% of 410,000 active. AID 624417, 2012; further: nearly all actives have a fitted effect of over 55% in size
#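 Inverse agonists were sought by their lowering of basal cAMP reporter luciferase output in HEK293 cells stably carrying constitutively active human GLP-1R, after 24 h compound treatment.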
# RORgamma inh = qHTS for inhibitors of ROR gamma transcriptional activity | Drosophila S2 Gal4-RORgamma UAS-luciferase reporter, 20 h | AID 2551, 2010 | Potency, µM (highest dose often 53.6 µM), actives largely listed as inhibitors | 5.4% of 310,000 active; further: nearly all actives have a fitted effect of over 60% in size
# Target sequence (P51450 whole entry, looked up, the tested form may be a part): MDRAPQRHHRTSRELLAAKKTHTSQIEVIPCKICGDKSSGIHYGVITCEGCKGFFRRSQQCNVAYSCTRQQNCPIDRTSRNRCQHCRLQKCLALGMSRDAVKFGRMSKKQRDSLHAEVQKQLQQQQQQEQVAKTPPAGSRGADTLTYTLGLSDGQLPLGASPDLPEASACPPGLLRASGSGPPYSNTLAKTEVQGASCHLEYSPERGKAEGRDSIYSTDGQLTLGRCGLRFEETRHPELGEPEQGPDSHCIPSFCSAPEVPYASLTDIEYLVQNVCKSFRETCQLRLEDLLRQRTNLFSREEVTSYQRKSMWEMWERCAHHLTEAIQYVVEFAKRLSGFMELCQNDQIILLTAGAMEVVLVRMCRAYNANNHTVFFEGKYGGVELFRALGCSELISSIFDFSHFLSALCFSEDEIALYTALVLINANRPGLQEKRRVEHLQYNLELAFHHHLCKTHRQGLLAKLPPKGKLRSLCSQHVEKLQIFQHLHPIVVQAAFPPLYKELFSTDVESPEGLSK
#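 Luciferase reporter read in Schneider cells carrying Gal4-RORγ (mouse) and UAS-Photinus luciferase; cells given compound 1 h before 700 uM copper sulfate induction, then incubated 20 h at ambient temperature.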
# Numbers stand for hits; 0 = inactive; ? = inconclusive; - = not tested or not shown; [ ] = dose if it differs, or a comment. This is a sample that favours compounds with a hit; in the whole collection about 5.9% have one here. The call rests on the fitted dose curve; in most records, active means well fitted curve in the direction sought with a large enough effect; inconclusive means small, poorly fitted or top-dose-only effect, or another doubt; inactive means no such curve, though single readings can be large; an effect the other way counts as inactive or inconclusive.
SMILES,VP16 counter,HEK293 tox,GLP1R ag,GLP1R inv ag,RORgamma inh
COc1ccc(C)cc1NC(=O)CN1CCN(C/C=C/c2ccccc2)CC1,?,0,0,0,10µM
O=C(c1ccc(CSc2nc3ccncc3n2Cc2ccccc2F)cc1)N1CCCCC1,-,0,-,0,-
Cc1ccc(CN(C(=O)c2ccc(OCC(C)C)cc2)c2ccccn2)o1,-,0,-,?,-
O=C(NCc1ccc2c(c1)OCO2)c1ccc(CSCc2ccccc2Cl)o1,0,0,0,10µM,0
Cc1sc(NC(=O)CN2CCCC2)nc1-c1ccc2c(c1)CCN2C(=O)c1cccc(F)c1,?,0,0,?,11.2µM
Cc1ccc2[nH]c(C)c(CC(=O)NCc3ccccc3)c2c1,0,0,0,?,0
O=C(N/N=C/c1cccs1)c1cccc(NC(=O)c2ccc(Cl)cc2)c1,12.6µM,-,-,-,10µM
O=C(NC1CC2CCCC(C1)N2S(=O)(=O)c1ccccc1)c1ccccc1 (stereo unspecified),12.6µM,0,0,?,?
Cc1cc(C)nc(SCc2cn3c(C)cccc3n2)n1,0,0,0,0,?
Cc1ccc(CNC(=O)c2ccc(CSCc3ccccc3Cl)o2)cc1,-,0,-,?,-
COc1cc(OC)c(NC(=O)CN2CCCN(Cc3ccccc3C)S2(=O)=O)cc1Cl,-,0,-,0,-
COc1ccc2c(C(=O)CCl)c[nH]c2c1,17.8µM,?,0,?,?
COc1ccc(C)cc1NC(=O)CNC(c1ccccc1)c1ccccc1,0,0,0,?,0
COc1ccc(-n2c(=O)c(CCc3ccccc3)nc3cnc(N4CCOCC4)nc32)cc1,0,-,-,-,0
COc1cccc(NC(=S)NC(=O)/C=C/c2ccco2)c1,?,?,0,0,11µM
COc1ccc(NC(=O)CCc2nnc3n(CC(C)C)c(=O)c4ccccc4n23)cc1,-,0,-,0,-
COc1ccc(/C=N/NC(=O)c2ccc(CN3c4cccc5cccc(c45)S3(=O)=O)cc2)cc1,0,0,0,0,0
CCN(Cc1ccccc1)S(=O)(=O)c1ccc(C(=O)N(CCCN(C)C)c2nc3ccc(F)cc3s2)cc1,?,?,0,5.6µM,?
Cc1cc(C(=O)NNC(=O)CCCOc2ccccc2)c(C)o1,-,0,0,0,-
O=c1c2ccccc2sn1-c1ccccc1,2.8µM,?,0,10µM,3.5µM
CN(C)CCNC(=S)NC1CCCCC1,0,0,0,0,0
Oc1ccccc1C=NNC(=S)NC1CC2C=CC1C2 (stereo unspecified),-,?,0,?,-
Cc1ccc(C(=O)NCC(=O)Nc2ccccc2C(F)(F)F)cc1,0,0,0,0,0
CCOc1ccc(S(=O)(=O)Nc2ccccc2C(=O)N/N=C/c2c(OC)ccc3ccccc23)cc1,5.6µM,0,0,0,6.3µM
O=c1[nH]c(Sc2ccc([N+](=O)[O-])cc2[N+](=O)[O-])nc2ccccc12,-,0,0,0,-
SMILES,VP16 counter,HEK293 tox,GLP1R ag,GLP1R inv ag,RORgamma inh
COc1ccc(-c2cc(C(=O)c3c(N)n(C)c(=O)n(C)c3=O)c3ccccc3n2)cc1,11µM,0,0,0,14µM
CCOC(=O)c1c(NC(=S)Nc2ccc(OC)cc2)sc2c1CCC2,0,0,0,0,?
CCc1ccc(C(=O)c2cn(CC(=O)Nc3ccc4c(c3)OCO4)c3cc(OC)c(OC)cc3c2=O)cc1,-,0,0,0,-
O=C(c1ccc2c(c1)CCN2S(=O)(=O)c1ccc(Cl)cc1)N1CCN(c2ccccc2F)CC1,-,0,-,?,-
CCOc1ccc(N=Nc2ccc(O)c3ncccc23)cc1,0.4µM,0,0,0,0.28µM
CCCNC(=O)N1[C@H](c2ccc(C)s2)[C@@H](C)C(=O)[C@@H](C)[C@@H]1c1ccc(C)s1,-,0,-,?,-
Fc1ccc(CNC(=S)NCc2cccc(Cl)c2)cc1,?,?,0,?,0
O=C(N/N=C/c1ccc2ncccc2c1)c1ccco1,?,0,0,?,7.9µM
Cc1cc(NC(=O)COC(=O)C2CCN(S(=O)(=O)c3c(Cl)cccc3Cl)CC2)no1,0,0,0,0,5µM
O=C(NC(=S)NCCO)c1cn(-c2ccccc2)nc1-c1ccccc1,?,0,0,0,10µM
Cc1csc(NC(=O)c2ccc(OCC3CCCO3)cc2)n1 (stereo unspecified),?,0,0,0,3.5µM
O=C(NCc1ccc(Cl)cc1)c1ccccc1Oc1ccccc1,0,0,0,2.8µM,0
Cc1cccc(Cc2cnc(N3C(=N)SC(c4ccccc4)C3=O)s2)c1 (stereo unspecified),1.26µM,0,0,0,?
O=C1C(=C2SCCCS2)CC/C1=C\c1ccc(F)cc1,3.5µM,0,0,?,4.5µM
O=C(COc1ccccc1[N+](=O)[O-])Nc1ccc(NC(=O)c2cc3ccccc3o2)cc1,?,0,0,?,?
O=C(CC1C(=O)N(c2ccccc2)C(=O)N1CCC1=CCCCC1)Nc1ccc(F)cc1 (stereo unspecified),-,0,-,10µM,-
COc1ccc(/C=N/NC(=O)COc2cccc3ccccc23)c(C(=O)O)c1OC,?,0,0,0,0
Cc1ccsc1CCN1C(=O)N(c2ccccc2)C(=O)C1CC(=O)Nc1ccc(Cl)cc1 (stereo unspecified),-,0,-,10µM,-
Cc1nc(N2CCC(C)CC2)c2nnn(Cc3ccccc3)c2n1,0,0,0,10µM,0
CCOC(=O)c1c(NC(=O)/C=C/C(=O)O)sc(C)c1-c1ccc(F)cc1,0,?,0,?,?
O=C(CSc1nc2ccccc2s1)N1c2ccccc2Sc2ccc(C(F)(F)F)cc21,0,0,0,5µM,0
Cc1cccc(C(=O)N2CCc3cc(CNS(=O)(=O)c4ccc(F)c(Cl)c4)ccc32)c1,-,0,-,0,-
O=C(CSc1nncn2c1cc1sccc12)Nc1ccc(Br)cc1F,-,0,-,0,-
O=C(NCCN1CCC(n2c(=O)[nH]c3ccccc32)CC1)c1ccc(C(F)(F)F)cc1C(F)(F)F,-,0,0,0,-
COc1ccc(Cn2ccc3nc(C)c(C(=O)NCc4cccc(OC)c4)cc3c2=O)cc1,-,0,-,?,-
SMILES,VP16 counter,HEK293 tox,GLP1R ag,GLP1R inv ag,RORgamma inh
CN(C)Cc1cc(C(F)(F)F)ccc1C(O)(c1ccccc1)c1ccccc1,-,?,0,8.9µM,-
FC(F)(F)c1cccc(NC(=S)N2CCN(c3cccc(C(F)(F)F)c3)CC2)c1,0,0,0,?,11µM
Cc1cccc(NC(=O)c2nc[nH]c2C(=O)N[C@@H](C)C(=O)OC(C)(C)C)c1,7.1µM,0,0,?,3.2µM
O=C(Nc1nc2ccccc2n1CCN1CCOCC1)c1ccc(Cn2cc([N+](=O)[O-])cn2)o1,?,0,0,0,11µM
COc1ccccc1-n1cc(-c2ccc(C)cc2)[nH]c1=S,7.08µM,0,0,?,2.82µM
S=C1NC2=C(CCC/C2=C\c2ccc(Cl)cc2)C(c2ccc(Cl)cc2)N1 (stereo unspecified),?,0,0,7.9µM,0
